Measured values from PubChem BioAssay.
Results with a measured potency or affinity are listed apart. Activity calls are given as the source filed them. The rule behind the calls is not given here.

Each molecule was assayed on Ras-related protein Rab-7a (dog), GTP binding (assay: Rab7 GTP binding inhibitors, potency, dose response, biochemical, wildtype, multiplex bead flow cytometry (AID 1336)). Settings: bead-based flow cytometry, fluorescent GTP binding to Rab7; series mostly up to 100 µM.

outcome, inactive:
CCCN(N=Nc1cccc([N+](=O)[O-])c1)c1cccc([N+](=O)[O-])c1
S=C(NCCc1ccccc1)NC1CC1
Cc1nn2c(-c3cccc(NC(=O)c4ccco4)c3)nnc2c2ccccc12
Cc1cc(C(=O)NC(=S)Nc2cccc(C(=O)O)c2C)ccc1[N+](=O)[O-]
O=C(O)c1cccc(NCc2ccccc2)c1
COc1ccc(N=C2S/C(=C\c3ccc(N4CCOCC4)o3)C(=O)N2CCc2c[nH]c3ccccc23)cc1
C/C(=N\NC(=O)CC1N=C(Cc2ccccc2)NNC1=O)c1ccc(Cl)cc1Cl (stereo not given)
Nc1[nH]n2c(=O)c3c(nc2c1N=Nc1ccc(Cl)cc1)CCCC3
Cc1cc2nc3c(=O)[nH]c(=O)[nH]c3nc2c([N+](=O)[O-])c1N
COC(=O)c1ccc(COc2ccccc2/C=N/Nc2cccc(C(=O)O)c2)cc1
Cc1ccc(CNCc2c(C)[nH]c(C)c2C(=O)O)cc1
COCCNc1nnnc2c1sc1nc(N3CCOCC3)c3c(c12)CCCC3
CC(C)Nc1nnc(SCC(=O)Nc2ccc3c(c2)C(=O)c2ccccc2C3=O)s1
O=C(Cn1cnc2cc([N+](=O)[O-])ccc2c1=O)NCCc1ccc(Cl)cc1
CCOc1cc(/C=C2/NC(=O)NC2=O)cc([N+](=O)[O-])c1O
Cc1ccc(N=Nc2c(N)[nH]n3c(=O)cc(-c4ccccc4)nc23)cc1
C=CCN1C(=O)/C(=C/c2ccc(N(C)C)cc2)S/C1=N\c1nnc(CC)s1
O=[N+]([O-])c1cc(Cc2ccccc2)cc(C=Nc2ccc(N3CCOCC3)cc2)c1O
COc1ccc(CNC(=O)C2CC(=O)N(c3ccc(OCC(=O)N4C(C)CCCC4C)cc3)C2)cc1 (stereo not given)
O=C(O)c1cccnc1SCc1ccc([N+](=O)[O-])cc1
O=C(Nc1ccccc1F)c1ccccc1-c1ccccc1
Cc1nn2c(N)csc2nc1=O
O=[N+]([O-])c1ccc(/C=C/C2=NN(c3ccccc3)C(c3ccco3)C2)cc1 (stereo not given)
COc1cc(/C=N/Nc2ncnc3sc4c(c23)CCC4)ccc1O
COc1ccc(/C=C2/N=C(SCC(=O)Nc3cc(C)on3)N(c3ccccc3)C2=O)cc1
Cn1nc([N+](=O)[O-])c(C(C#N)c2ccccn2)c(Cl)c1=O (stereo not given)
Cc1ccc(C(C)C)c(OCCn2cc(C(=O)O)c3ccccc32)c1
COc1cc(N2CCCC2)c(OC)cc1/C=C(/C#N)c1cccc(Br)c1
COc1cc(CCNc2ccc3nnc(-c4ccccc4)n3n2)cc(OC)c1OC
Oc1ccc(C2=Nn3c(nnc3-c3ccco3)SC2)cc1O
Nc1[nH]c(=S)nc2nc(-c3ccccc3)c(-c3ccccc3)nc12
COc1ccc(CNc2ccccc2C(=O)O)cc1
CCOc1ccc(-n2nc3c(=S)[nH]nc(C)c3c2C)cc1
CCOc1ccc2nc(SCc3ccc(CC(=O)O)cc3)c(C#N)cc2c1
COc1ccccc1OCCn1cc(C(=O)O)c2c(C)cccc21
Cc1[nH]c2ccccc2c1C(=O)CNc1nccs1
CCOc1cc(/C=C2\SC(=O)N=C2N)ccc1O
NC(=O)c1cc2nc(-c3ccco3)cc(C(F)(F)F)n2n1
O=C(C1CCCO1)N1CCN(C(=S)Nc2ccccc2C(F)(F)F)CC1 (stereo not given)
CCCCNc1nc(=S)[nH]c2cc(OC)c(OC)cc12
